Measured values from PubChem BioAssay AID686971 (National Center for Advancing Translational Sciences (NCATS), 2013).
About 7,500 (2.1%) of roughly 360,000 compounds were called active. About 8% were inconclusive and are not listed. The call rests on the fitted dose curve; in most records, active means well fitted cell-killing curve with a large enough effect; inconclusive means small, poorly fitted or top-dose-only effect, or effect the other way, or another doubt; inactive means no such curve, though single readings can be large or run the other way. The list comes from a sample in which actives are over-represented; it also holds similar structures and randomly drawn compounds. Entries that show only a call come without a potency.
Potency means the concentration at half of the fitted maximal effect.

Test: qHTS for induction of synthetic lethality in tumor cells producing 2HG: qHTS for the HT-1080-IDH1KD cell line
Settings: HT-1080 IDH1 knockdown viability, ATP luminescence, 48 h; series mostly up to 46.1 µM
Outline: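 % activity derives from luminescence (CellTiter-Glo), normalised to DMSO and no-cell wells. HT-1080-IDH1KD cells, 750/well, had 48 h compound exposure at 37 °C.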
With `COc1ccc(Cl)cc1NC(=O)CN(C)C(=O)c1cn(-c2ccccc2)nc1-c1cccs1` the Potency was “inactive”.
With `COc1ccc(-c2nc(N)ncc2-c2ccc(Cl)cc2)c(O)c1` the Potency was “inactive”.
For `COc1ccc(OCCC(=O)c2ccc(OC)cc2)cc1`, the Potency was 20.6 µM (active).
For `NC(N)=N/N=C/c1ccc(Cl)c([N+](=O)[O-])c1`, the Potency was 23.1 µM (active).
With `Nn1cnnc1N/N=C/c1cc([N+](=O)[O-])c(Cl)cc1Cl` the Potency was “inactive”.
For `CCCOc1ccc(F)cc1-c1cc(C(=O)NCc2ccc(F)cc2)[nH]n1`, the Potency was “inactive”.
In the case of `COc1ccc(C(=O)NCC2CCCO2)cc1S(=O)(=O)NCc1ccc(Cl)cc1` (stereo unspecified), the Potency is reported as “inactive”.
For `COc1ccccc1CN1CCN(C(c2ccccc2)c2ccccc2)CC1`, the Potency was “inactive”.
With `CN(C)CCOCCOc1ccc(Cl)c2ccccc12` the Potency was 20.6 µM (active).
In the case of `Cc1ccc(Cc2c(-c3ccco3)nc3ccc(Cl)cn23)cc1`, the Potency is reported as 16.4 µM (active).
In the case of `CC(=O)OC1CCC2(C)C(=CCC3C4CC(=O)N(O)C(=O)C4(C)CCC32)C1` (stereo unspecified), the Potency is reported as 25.9 µM (active).
For `COc1ccc(C)cc1S(=O)(=O)N1CCN(S(=O)(=O)c2cc(C(=O)O)ccc2C)CC1`, the Potency was “inactive”.
With `Cc1cccc(N(CC(=O)N2CCCC2)S(C)(=O)=O)c1C` the Potency was “inactive”.
In the case of `CCOc1cc(/C=N/NC(=O)c2ccncc2)cc(Br)c1O`, the Potency is reported as “inactive”.
In the case of `CN(C)c1cccc(NC(=O)c2ccc(-c3ccc(F)c(F)c3)c3ccoc23)c1`, the Potency is reported as “inactive”.
For `COc1ccccc1-c1cc2nc(NCc3cccc(Cl)c3)ccn2n1`, the Potency was “inactive”.
In the case of `CCN(c1ccccc1)S(=O)(=O)c1ccc(C(=O)Nc2nccs2)cc1`, the Potency is reported as “inactive”.
For `O=C(CCN1CCCCC1)Nc1ccc(F)c(F)c1`, the Potency was “inactive”.
In the case of `O=C(N[C@H]1CC[C@H](CC(=O)N2CCCCC2)O[C@@H]1CO)c1cccc(F)c1`, the Potency is reported as “inactive”.
For `C=CCn1c2c(c3ccccc31)CCC2`, the Potency was “inactive”.
In the case of `Cc1[nH]c2ccccc2c1C(=O)CN1CC(C)CC(C)C1` (stereo unspecified), the Potency is reported as 18.4 µM (active).
For `OC(COc1ccc(Br)cc1)CN1CCCC1` (stereo unspecified), the Potency was “inactive”.
With `CCC(C)CN1C(=O)CSCC1(C)C(=O)NCc1ccccc1` (stereo unspecified) the Potency was “inactive”.
For `CCc1nc2ccc(C(=O)Nc3ccc(OC)c(OC)c3)cn2c1N(C)C(=O)c1cccc(OC)c1`, the Potency was “inactive”.
In the case of `CCOC(=O)[C@]12CCCC=C1N(CCC1=CCCCC1)C(=O)[C@H](CC(=O)N1CCOCC1)C2`, the Potency is reported as “inactive”.
In the case of `CSc1ncccc1C(=O)NCC(c1ccco1)N1CCCCC1` (stereo unspecified), the Potency is reported as “inactive”.
In the case of `CO[C@@H]1CN(C)C(=O)c2cc(NC(=O)Nc3cc(F)ccc3F)ccc2OC[C@H](C)N(C(=O)c2ccccn2)C[C@@H]1C`, the Potency is reported as “inactive”.
For `CCOc1cc(/C=N/n2cnnc2)c(Br)cc1O`, the Potency was “inactive”.
In the case of `Cc1cccc(CS(=O)(=O)c2ncc(Cl)c(C(=O)Nc3ccc(F)cc3)n2)c1`, the Potency is reported as 16.4 µM (active).
With `O=C(Cc1ccc(Br)cc1)NCCc1ccccc1` the Potency was “inactive”.
With `Cc1ccc(S(=O)(=O)N2CCN(c3ncnc4ccccc34)CC2)cc1` the Potency was “inactive”.
With `O=C(NC1=CC(=O)c2ccccc2C1=O)c1ccccc1` the Potency was 7.31 µM (active).
With `O=C(Nc1ccccc1)c1ccccc1OCc1ccccc1` the Potency was “inactive”.
For `CC(C)(C)CC(=O)Nc1nnc(SCC(=O)NCc2cccs2)s1`, the Potency was “inactive”.
For `Oc1cc2c(cc1O)CN(C(=S)NCCc1ccc(Cl)cc1)CCC2`, the Potency was 39.8 µM (active).
With `CNS(=O)(=O)c1ccc2c(c1)[nH]c(=S)n2C` the Potency was “inactive”.
In the case of `O=C1NC[C@H](CCCCN2C[C@H](Cc3ccccc3)N(Cc3ccccc3)C(=O)C2=O)N(CCc2ccc(O)cc2)C1=O`, the Potency is reported as “inactive”.
For `OC[C@@H]1CN(Cc2ccc(Cl)cc2)C[C@H](n2cnc3c(NCc4ccncc4)ncnc32)O1`, the Potency was “inactive”.
With `COC(=O)c1ccc(COc2ccc(/C=N/NC(=O)C(=O)Nc3ccc(OC)cc3)cc2OC)o1` the Potency was “inactive”.
In the case of `C[C@@H]1CC[C@@]2(OC1)O[C@H]1C[C@H]3[C@@H]4CC=C5C[C@@H](O)[C@H](O)C[C@]5(C)C4CC[C@]3(C)[C@H]1[C@@H]2C` (stereo partly specified), the Potency is reported as “inactive”.
For `COc1ccc(CCNS(=O)(=O)c2cccc3cccnc23)cc1OC`, the Potency was “inactive”.
With `CC1(C(=O)NS(=O)(=O)c2ccc3ccccc3c2)CCN1C(=O)C1(c2ccc(Cl)cc2)CCC1` (stereo unspecified) the Potency was “inactive”.
In the case of `Cc1cccnc1NC(=O)c1cccc(S(=O)(=O)N2CCN(c3ccc(F)cc3)CC2)c1`, the Potency is reported as 29.1 µM (active).
With `Cc1cccc(C)c1NC(=O)C(c1cccc2ccccc12)n1c(=O)c(-c2ccco2)nc2ccccc21` (stereo unspecified) the Potency was “inactive”.
In the case of `Oc1ccccc1N1CCN(C(=S)NCc2ccccc2)CC1`, the Potency is reported as “inactive”.
With `CSc1ncnc2c1ncn2CCCNCC1CCCCC1` the Potency was “inactive”.
For `NS(=O)(=O)c1ccc(CCNS(=O)(=O)c2cccc3cccnc23)cc1`, the Potency was “inactive”.
With `COCCOC(=O)c1[nH]c2c(c1C)C(=O)CC(c1ccc(OC)cc1)C2` (stereo unspecified) the Potency was “inactive”.
In the case of `O=C(/C=C/c1ccc(Cl)c([N+](=O)[O-])c1)c1ccc(O)cc1`, the Potency is reported as 11.6 µM (active).
In the case of `N#Cc1cccc(NC(=O)c2cc(C3CCCCN3C(=O)CCc3ccccc3)on2)c1` (stereo unspecified), the Potency is reported as “inactive”.
For `CCOC(=O)C1=C(C)N=c2s/c(=C\C(=O)OC)c(=O)n2C1c1ccc(OC)cc1` (stereo unspecified), the Potency was “inactive”.
For `COCCNC(=O)c1cc2c(Br)ccc(Br)c2nc1N`, the Potency was “inactive”.
With `Fc1ccc2[nH]c3c(N4CCN(Cc5ccc6c(c5)OCO6)CC4)ncnc3c2c1` the Potency was 23.1 µM (active).
For `Cc1ccc([C@H]2C[C@H](O)[C@@H](n3cc(COC(=O)c4ccccc4)nn3)CN2CC2CCCCC2)cc1`, the Potency was “inactive”.
In the case of `CC1=C(C(=O)N2CCOCC2)CC(CC(=O)NCc2ccco2)C(=O)N1Cc1ccc(F)cc1` (stereo unspecified), the Potency is reported as “inactive”.
For `COC(=O)C[C@@H]1C=C[C@@H](NC(=O)c2cccnc2)[C@@H](CO)O1`, the Potency was “inactive”.
With `COc1ccc(C=C2CCC3C(CCCC34OCCO4)C2=O)cc1` (stereo unspecified) the Potency was “inactive”.
With `CCCCN(CCCC)CC(O)Cn1c2ccccc2c(=O)c2ccccc21` (stereo unspecified) the Potency was “inactive”.
With `CC1(C)NC(=O)N(CC(=O)Nc2ccc(-c3ccccc3)cc2)C1=O` the Potency was “inactive”.
In the case of `CC[C@]1(O)C[C@@H]2CN(CCc3c([nH]c4ccccc34)[C@@](C(=O)OC)(c3cc4c(cc3OC)N(C)[C@H]3[C@@](O)(C(=O)OC)[C@H](OC(C)=O)[C@]5(CC)C=CCN6CC[C@]43[C@@H]65)C2)C1`, the Potency is reported as 0.0366 µM (active).
For `Cc1c(C(=O)NCC(c2ccco2)N2CCCC2)oc2ccc(Cl)cc12` (stereo unspecified), the Potency was 23.1 µM (active).
In the case of `Cc1onc(-c2ccccc2)c1-c1nnc(COC(=O)c2ccc(N(C)C)cc2)o1`, the Potency is reported as “inactive”.
For `CC1CCCN(S(=O)(=O)c2ccc(C(=O)Nc3nnc(-c4ccncc4)o3)cc2)C1` (stereo unspecified), the Potency was “inactive”.
For `CCOC(=O)c1c(C)nc2c(c1C)c(=O)oc1ccccc12`, the Potency was “inactive”.
For `CCN(CC)CCn1c2ccc(Cl)cc2c2nc(C)sc21`, the Potency was “inactive”.
For `CCC1(CC)Cc2ccccc2-c2nc(CCl)[nH]c(=O)c21`, the Potency was “inactive”.
With `OC(c1ccccc1)c1nc(-c2cnc3ccccc3c2)cs1` (stereo unspecified) the Potency was “inactive”.
With `CC(C)C[C@H]1CNC(=S)N1C[C@H]1CCCN1C[C@H](Cc1ccc(O)cc1)N1C[C@H](Cc2ccc(O)cc2)N(CC2CCCCC2)C1=S` the Potency was 14.6 µM (active).
In the case of `CCOC(=O)C1(CCOc2ccccc2)CCN(Cc2cc(OC)c(O)cc2Cl)CC1`, the Potency is reported as “inactive”.
In the case of `Cc1cccc(OCC(=O)NCCNC(=O)c2cccnc2)c1`, the Potency is reported as “inactive”.
With `COc1ccc2c(c1)C(C)=CC(C)(C)N2C(=O)Nc1ccccc1` the Potency was “inactive”.
With `CCc1nc2ccc(C(=O)NCCNC(C)=O)cn2c1N(CC)Cc1cccc(Br)c1` the Potency was “inactive”.
With `COC(=O)c1ccccc1N=NNc1ccc([N+](=O)[O-])cc1` the Potency was “inactive”.
For `O=C(Cc1ccc(-c2ccccc2)cc1)NC(c1ccccc1)c1ccccc1`, the Potency was “inactive”.
In the case of `CCOc1ccc(C(C)C)cc1S(=O)(=O)n1nc(C)cc1C`, the Potency is reported as “inactive”.
In the case of `CCN1CCC2(CC1)N=C(c1ccc(F)cc1)C(=S)N2C(=O)c1ccc(C)cc1`, the Potency is reported as 23.1 µM (active).
In the case of `CCOC(=O)N1CCN(C(=O)C[C@@H]2C[C@@]3(C(=O)OC)CCCCC=C3N(CCC3=CCCCC3)C2=O)CC1`, the Potency is reported as “inactive”.
For `CNc1cncc(-c2cccc(C(=O)N3CCOCC3)c2)n1`, the Potency was “inactive”.
With `Cc1ccc(OS(=O)Nc2cccc3nccnc23)cc1` (stereo unspecified) the Potency was 11.2 µM (active).
In the case of `COc1ccccc1CCNS(=O)(=O)c1cn(C)nc1C`, the Potency is reported as “inactive”.
In the case of `CC(C)n1ncc2c(C(=O)N3CCN(Cc4cccs4)CC3)cc(C3CC3)nc21`, the Potency is reported as “inactive”.
For `COc1ccccc1CC1(C)C(=O)Nc2ccc(OC(F)(F)F)cc21` (stereo unspecified), the Potency was “inactive”.
In the case of `COc1ccc(S(=O)(=O)N2CCC(C(=O)NCc3ccco3)CC2)cc1C`, the Potency is reported as “inactive”.
For `Cc1ccc(OCC(=O)Nc2ccc(N3CCN(C(=O)c4ccco4)CC3)cc2)c(C)c1`, the Potency was “inactive”.
In the case of `Fc1cccc(Cc2c(-c3ccc(Cl)cc3)nc3ccc(Cl)cn23)c1`, the Potency is reported as “inactive”.
With `COc1ccc(NC(=O)CSc2nnnn2-c2cccc(OC)c2)cc1` the Potency was “inactive”.
With `O=C(CSc1ccccc1)Nc1ccc(C(=O)Nc2cccc(O)c2)cc1` the Potency was “inactive”.
With `COc1ccc(Nc2cc(Sc3ccc(OC)cc3)ncn2)cc1` the Potency was “inactive”.
With `Cc1[nH]c2ccccc2c1C(=O)CSCC(=O)O` the Potency was “inactive”.
For `COc1ccc(N2c3ccccc3CN(Cc3ccccc3)[C@@H](C)[C@H]2Cc2ccc(-c3ccccc3)cc2)cc1`, the Potency was “inactive”.
For `CC(C)c1cc(CN2CCOCC2)cc(C(C)C)c1O`, the Potency was “inactive”.
In the case of `COC(=O)[C@]12CCCCC=C1N(Cc1ccc(Cl)cc1Cl)C(=O)[C@H](CC(=O)NCc1cccc3ccccc13)C2`, the Potency is reported as “inactive”.
In the case of `Cc1cc(-c2ccc(C)c(S(=O)(=O)NCCCN(Cc3ccccc3)C(C)C)c2)on1`, the Potency is reported as “inactive”.
In the case of `CN(Cc1c(F)cccc1Cl)C(=O)COC(=O)Cn1cnc2ccccc2c1=O`, the Potency is reported as “inactive”.
With `Cc1cc2c3ccccc3[nH]c(=O)n2n1` the Potency was “inactive”.
For `CC(C)Nc1nc(NCCOc2ccccc2Cl)c2sccc2n1`, the Potency was 16.4 µM (active).
For `COc1cccc(C(=O)Nc2ccc(N3CCCC3)cc2)c1`, the Potency was 18.4 µM (active).
With `O=Nc1c(O)cc(O)c2ccccc12` the Potency was “inactive”.
In the case of `O=[N+]([O-])c1ccc(CN2CC(N3CC=CC3)CS2(=O)=O)cc1` (stereo unspecified), the Potency is reported as “inactive”.
In the case of `O=NN(CCCl)C(=O)NCCc1cccc[n+]1[O-]`, the Potency is reported as “inactive”.
In the case of `Clc1ccc2nc(-c3ccccc3)nc(C(Cl)Cl)c2c1`, the Potency is reported as 7.31 µM (active).
